In the supplement of paper PMC6411743:
± gives the standard deviation of the averaged measurements. Of roughly 6,200 targets only a part is listed; those with the largest changes were picked by preference.

Legend:
Assay in all cases: NP40-soluble protein abundance relative to vehicle (solubility fold change) (ratio); higher = more soluble protein in presence of AMP-PNP
[1] = target: T1, UniProt Q58A45|Q58A45-3
T1 sequence (whole entry): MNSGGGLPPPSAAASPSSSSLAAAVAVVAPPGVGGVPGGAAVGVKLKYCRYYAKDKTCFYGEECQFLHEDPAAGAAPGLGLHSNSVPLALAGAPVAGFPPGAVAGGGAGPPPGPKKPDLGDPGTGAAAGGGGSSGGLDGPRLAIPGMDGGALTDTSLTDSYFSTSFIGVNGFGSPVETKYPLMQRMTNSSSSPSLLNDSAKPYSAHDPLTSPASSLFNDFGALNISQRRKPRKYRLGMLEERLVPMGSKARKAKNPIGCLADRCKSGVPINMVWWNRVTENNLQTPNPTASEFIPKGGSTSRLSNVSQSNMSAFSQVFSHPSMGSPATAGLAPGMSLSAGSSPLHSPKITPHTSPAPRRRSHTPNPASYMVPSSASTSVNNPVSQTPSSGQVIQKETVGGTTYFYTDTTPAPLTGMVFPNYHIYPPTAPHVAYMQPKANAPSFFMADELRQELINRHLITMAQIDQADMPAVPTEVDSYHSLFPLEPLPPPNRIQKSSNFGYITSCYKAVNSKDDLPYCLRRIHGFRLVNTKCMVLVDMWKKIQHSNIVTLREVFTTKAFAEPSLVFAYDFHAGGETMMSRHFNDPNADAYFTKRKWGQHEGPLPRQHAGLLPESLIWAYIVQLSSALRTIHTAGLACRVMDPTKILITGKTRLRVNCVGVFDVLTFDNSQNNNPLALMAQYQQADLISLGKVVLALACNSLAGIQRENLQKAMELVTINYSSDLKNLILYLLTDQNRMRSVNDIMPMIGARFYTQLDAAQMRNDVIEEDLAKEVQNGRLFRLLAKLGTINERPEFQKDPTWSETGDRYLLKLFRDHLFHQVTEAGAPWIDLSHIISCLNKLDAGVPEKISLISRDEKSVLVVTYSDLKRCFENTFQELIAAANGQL
Summary of the method: (§1)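 Jurkat crude lysate prepared with a Dounce homogeniser was treated at eight concentrations spanning 0.1 to 10 mM, 10 min at room temperature then 3 min at 37 °C. Solubilisation with 0.8% NP40 and benzonase and ultracentrifugation preceded TMT labelling of the supernatant for LC-MS/MS. Fold change against the detergent-processed vehicle was determined per replicate from vsn-normalised intensities, across three independent experiments.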

[2] = target: T2, UniProt Q5SGD2|Q5SGD2-3
T2 sequence (whole entry): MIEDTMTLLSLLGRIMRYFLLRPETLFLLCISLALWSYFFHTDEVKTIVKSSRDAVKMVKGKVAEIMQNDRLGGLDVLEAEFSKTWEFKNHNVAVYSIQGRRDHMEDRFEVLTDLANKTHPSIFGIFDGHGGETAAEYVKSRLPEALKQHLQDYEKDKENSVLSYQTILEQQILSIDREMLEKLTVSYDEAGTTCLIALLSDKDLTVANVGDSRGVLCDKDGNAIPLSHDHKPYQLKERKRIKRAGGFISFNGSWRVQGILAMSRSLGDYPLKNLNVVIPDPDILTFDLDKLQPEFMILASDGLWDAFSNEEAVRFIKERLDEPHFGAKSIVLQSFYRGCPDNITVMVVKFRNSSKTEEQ
Summary of the method: as §1

[3] = target: T3, UniProt Q6PJT7-2|Q6PJT7-3|Q6PJT7-5|Q6PJT7-9|Q6PJT7
T3 sequence (whole entry): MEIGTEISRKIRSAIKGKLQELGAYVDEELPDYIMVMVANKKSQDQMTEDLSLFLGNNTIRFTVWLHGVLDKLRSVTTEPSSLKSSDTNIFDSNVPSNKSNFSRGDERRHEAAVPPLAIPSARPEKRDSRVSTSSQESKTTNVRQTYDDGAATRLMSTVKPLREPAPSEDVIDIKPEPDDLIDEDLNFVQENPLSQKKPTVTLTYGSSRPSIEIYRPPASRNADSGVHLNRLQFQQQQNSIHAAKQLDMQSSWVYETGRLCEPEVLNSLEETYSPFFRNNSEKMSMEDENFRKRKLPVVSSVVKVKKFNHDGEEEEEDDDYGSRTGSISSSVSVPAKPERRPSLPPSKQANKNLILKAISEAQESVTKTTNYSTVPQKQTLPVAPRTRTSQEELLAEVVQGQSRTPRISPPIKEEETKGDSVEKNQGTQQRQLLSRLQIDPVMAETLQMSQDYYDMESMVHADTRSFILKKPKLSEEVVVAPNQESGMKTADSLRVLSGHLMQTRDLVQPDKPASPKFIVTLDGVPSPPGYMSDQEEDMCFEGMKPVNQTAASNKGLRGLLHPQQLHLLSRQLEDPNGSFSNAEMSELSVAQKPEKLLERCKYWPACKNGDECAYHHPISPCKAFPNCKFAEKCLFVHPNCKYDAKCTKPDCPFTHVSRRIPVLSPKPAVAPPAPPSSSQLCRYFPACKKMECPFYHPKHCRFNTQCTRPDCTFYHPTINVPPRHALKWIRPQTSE
Summary of the method: as §1

[4] = target: T4, UniProt Q8N0Z3
T4 sequence (whole entry): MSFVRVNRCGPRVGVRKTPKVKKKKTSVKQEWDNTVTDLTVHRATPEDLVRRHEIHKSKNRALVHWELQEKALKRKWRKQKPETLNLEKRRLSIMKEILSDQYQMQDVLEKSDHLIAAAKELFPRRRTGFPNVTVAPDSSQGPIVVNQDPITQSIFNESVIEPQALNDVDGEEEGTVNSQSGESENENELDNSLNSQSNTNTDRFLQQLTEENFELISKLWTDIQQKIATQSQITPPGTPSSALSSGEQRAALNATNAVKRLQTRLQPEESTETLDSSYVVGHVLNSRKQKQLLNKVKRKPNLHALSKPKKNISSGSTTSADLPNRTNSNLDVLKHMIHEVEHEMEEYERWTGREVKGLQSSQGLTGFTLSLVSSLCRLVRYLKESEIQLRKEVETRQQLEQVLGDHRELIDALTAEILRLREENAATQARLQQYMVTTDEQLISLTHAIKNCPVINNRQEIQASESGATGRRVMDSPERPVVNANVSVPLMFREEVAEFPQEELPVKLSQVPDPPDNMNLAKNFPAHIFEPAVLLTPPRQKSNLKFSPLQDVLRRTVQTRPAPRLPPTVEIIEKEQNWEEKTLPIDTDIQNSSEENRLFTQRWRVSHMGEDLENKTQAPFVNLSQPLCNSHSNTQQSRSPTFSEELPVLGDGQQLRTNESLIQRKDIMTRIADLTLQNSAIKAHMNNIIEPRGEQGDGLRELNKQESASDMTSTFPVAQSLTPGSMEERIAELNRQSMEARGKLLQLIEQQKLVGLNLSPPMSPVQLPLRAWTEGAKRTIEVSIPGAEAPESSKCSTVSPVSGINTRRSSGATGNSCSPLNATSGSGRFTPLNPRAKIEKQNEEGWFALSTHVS
Summary of the method: as §1

[5] = target: T5, UniProt Q92581-2|Q92581-3|Q92581
T5 sequence (whole entry): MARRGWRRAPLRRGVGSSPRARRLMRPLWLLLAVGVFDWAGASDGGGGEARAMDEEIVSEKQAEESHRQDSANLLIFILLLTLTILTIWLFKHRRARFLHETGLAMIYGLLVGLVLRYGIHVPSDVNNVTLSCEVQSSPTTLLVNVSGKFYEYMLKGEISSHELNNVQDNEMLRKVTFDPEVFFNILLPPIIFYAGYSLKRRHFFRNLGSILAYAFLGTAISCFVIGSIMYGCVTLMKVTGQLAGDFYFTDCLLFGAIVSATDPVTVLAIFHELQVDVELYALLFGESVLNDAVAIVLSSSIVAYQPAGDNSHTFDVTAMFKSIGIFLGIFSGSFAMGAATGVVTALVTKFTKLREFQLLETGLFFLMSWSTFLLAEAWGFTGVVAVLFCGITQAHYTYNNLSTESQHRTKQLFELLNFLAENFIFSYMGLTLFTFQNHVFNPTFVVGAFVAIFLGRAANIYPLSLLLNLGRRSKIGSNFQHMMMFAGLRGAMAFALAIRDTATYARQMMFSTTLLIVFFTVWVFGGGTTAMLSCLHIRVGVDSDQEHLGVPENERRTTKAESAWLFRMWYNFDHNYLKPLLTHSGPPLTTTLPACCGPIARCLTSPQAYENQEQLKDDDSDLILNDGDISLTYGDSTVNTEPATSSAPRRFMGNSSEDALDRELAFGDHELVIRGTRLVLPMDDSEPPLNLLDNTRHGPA
Summary of the method: as §1

**Q.** Which NP40-soluble protein abundance ([1]; concentration: 1mM) does the source give for `Nc1ncnc2c1ncn2[C@@H]1O[C@H](COP(=O)(O)OP(=O)(O)NP(=O)(O)O)[C@@H](O)[C@H]1O` [adenylyl imidodiphosphate] here?
**A.** 1.032 ± 0.0089

**Q.** What about the NP40-soluble protein abundance ([1]; concentration: 2mM) of the same compound?
**A.** 1.02 ± 0.024

**Q.** What about the NP40-soluble protein abundance ([1]; concentration: 4mM) of the same compound?
**A.** 1.02 ± 0.03

**Q.** What about the NP40-soluble protein abundance ([1]; concentration: 6mM) of the same compound?
**A.** 0.999 ± 0.026

**Q.** And the NP40-soluble protein abundance ([1]; concentration: 8mM)?
**A.** 1.03 ± 0.022

**Q.** What about the NP40-soluble protein abundance ([1]; concentration: 10mM) of the same compound?
**A.** 1.01 ± 0.022

**Q.** What about the NP40-soluble protein abundance ([2]; concentration: 1mM) of the same compound?
**A.** 1.02 ± 0.029

**Q.** And the NP40-soluble protein abundance ([2]; concentration: 2mM)?
**A.** 1.03 ± 0.049

**Q.** And the NP40-soluble protein abundance ([2]; concentration: 4mM)?
**A.** 1 ± 0.019

**Q.** What about the NP40-soluble protein abundance ([2]; concentration: 6mM) of the same compound?
**A.** 1 ± 0.016

**Q.** What about the NP40-soluble protein abundance ([2]; concentration: 8mM) of the same compound?
**A.** 1.02 ± 0.06

**Q.** And the NP40-soluble protein abundance ([2]; concentration: 10mM)?
**A.** 1.006 ± 0.0075

**Q.** What about the NP40-soluble protein abundance ([3]; concentration: 1mM) of the same compound?
**A.** 1.04 ± 0.018

**Q.** What about the NP40-soluble protein abundance ([3]; concentration: 2mM) of the same compound?
**A.** 1.17 ± 0.082

**Q.** And the NP40-soluble protein abundance ([3]; concentration: 4mM)?
**A.** 1.2 ± 0.061

**Q.** What about the NP40-soluble protein abundance ([3]; concentration: 6mM) of the same compound?
**A.** 1.28 ± 0.14

**Q.** And the NP40-soluble protein abundance ([3]; concentration: 8mM)?
**A.** 1.29 ± 0.15

**Q.** And the NP40-soluble protein abundance ([3]; concentration: 10mM)?
**A.** 1.33 ± 0.13

**Q.** What about the NP40-soluble protein abundance ([4]; concentration: 1mM) of the same compound?
**A.** 0.943 ± 0.051

**Q.** What about the NP40-soluble protein abundance ([4]; concentration: 2mM) of the same compound?
**A.** 0.976 ± 0.024

**Q.** And the NP40-soluble protein abundance ([4]; concentration: 4mM)?
**A.** 0.959 ± 0.03

**Q.** What about the NP40-soluble protein abundance ([4]; concentration: 6mM) of the same compound?
**A.** 0.955 ± 0.027

**Q.** What about the NP40-soluble protein abundance ([4]; concentration: 8mM) of the same compound?
**A.** 0.957 ± 0.026

**Q.** And the NP40-soluble protein abundance ([4]; concentration: 10mM)?
**A.** 0.964 ± 0.02

**Q.** And the NP40-soluble protein abundance ([5]; concentration: 1mM)?
**A.** 0.999 ± 0.012

**Q.** What about the NP40-soluble protein abundance ([5]; concentration: 2mM) of the same compound?
**A.** 0.9876 ± 0.0034

**Q.** What about the NP40-soluble protein abundance ([5]; concentration: 4mM) of the same compound?
**A.** 0.957 ± 0.028

**Q.** And the NP40-soluble protein abundance ([5]; concentration: 6mM)?
**A.** 0.9812 ± 0.0025

**Q.** And the NP40-soluble protein abundance ([5]; concentration: 8mM)?
**A.** 0.979 ± 0.025

**Q.** What about the NP40-soluble protein abundance ([5]; concentration: 10mM) of the same compound?
**A.** 0.96 ± 0.026
